JMJD2E inh – inhibitors of human JMJD2E histone demethylase. B2RXH2. JMJD2E catalytic domain, FDH-coupled NADH fluorescence (FDH is formaldehyde dehydrogenase). Potency, µM (series often up to 57.1 µM), for the others: at the top dose activity change, negative = inhibition, usual class: inhibitors. 230,000 tested, 1.6% active. AID 2147; active = well fitted inhibition curve with a large enough effect, not every such curve was filed as active; inconclusive = small, poorly fitted or top-dose-only effect, or another doubt; inactive = no such curve, though single readings can be large or run the other way;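 also: 0% = wells with enzyme and -100% = buffer wells without enzyme; nearly all actives have a fitted effect of over 50% in size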
Target sequence (B2RXH2 1-337 limits assumed): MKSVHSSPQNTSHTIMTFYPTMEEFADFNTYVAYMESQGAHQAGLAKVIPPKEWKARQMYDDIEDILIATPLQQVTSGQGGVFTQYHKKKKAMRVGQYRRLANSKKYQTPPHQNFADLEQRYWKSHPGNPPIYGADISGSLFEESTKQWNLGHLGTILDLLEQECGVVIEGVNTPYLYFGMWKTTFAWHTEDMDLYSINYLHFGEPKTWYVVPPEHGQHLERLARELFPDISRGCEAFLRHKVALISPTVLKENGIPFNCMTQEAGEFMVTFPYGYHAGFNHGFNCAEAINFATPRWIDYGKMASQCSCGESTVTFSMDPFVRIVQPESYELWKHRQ
HttQ103 aggreg – mutant huntingtin aggregation inhibition; 220,000 tested, 1.1% active; Potency, µM (titrated, usually from 46.1 µM), for inactives: at the top dose activity change, negative = inhibition, actives largely listed as inhibitors; PC12 HttQ103-GFP aggregates, Acumen cytometry, 40 h; also: % is scaled to controls: 0 for no effect and ±100 for the full control effect; nearly all actives have a fitted effect of over 60% in size
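PC12 cells with ecdysone-inducible HTT exon1 Q103-GFP, induced by 100 nM tebufenozide, given compounds in a concentration series. GFP aggregates (1–25 um, 6 SD above background) counted in lysates by laser-scanning cytometry, 488 nm excitation.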
HTT ATP protect – protects HTT-Q103 PC12 cells, measured by ATP; PC12 HTT-Q103 induced, cytoprotection, ATP luminescence, 40 h; Potency, µM (titrated, usually from 56.4 µM), for the others: cytoprotection (ATP increase), usual class: activators; 230,000 tested, 0.14% active; AID 1471; also: % of control where 0% means no effect; nearly all actives have a fitted effect of over 45% in size
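Quantitative HTS on tebufenozide-induced (100 nM) PC12 cells expressing HTTQ103 exon 1–GFP; compounds tested as a concentration series; survival measured via cellular ATP.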
L3MBTL1 block – L3MBTL1 (human) inhibition; Q9Y468; AlphaScreen L3MBTL1–H3K9me1 peptide binding; Potency, µM (titrated, usually from 57.1 µM), for the others: at the highest dose activity, negative = inhibition, hits mostly inhibitors; 230,000 tested, 0.66% active; AID 485360; also: % is scaled to controls: 0 for no effect and ±100 for the full control effect; nearly all actives have a fitted effect of over 60% in size
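L3MBTL1 (50 nM) pre-complexed 30 min with biotinylated H3(1-15)K9me1 peptide (75 nM), then compounds added for 30 min at room temperature; AlphaScreen streptavidin donor/nickel chelate acceptor beads (10 ug/mL final) read after 30 min dark incubation.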
An asterisk follows results filed as active; u = inconclusive; x = not tested or not shown; [ ] = dose if it differs, or a comment. Rows were chosen to be rich in hits. Some 1.8% of all compounds tested hit in one or more screens of this group. Unless noted, calls follow the shape of the dose curve; as a rule, active = well fitted curve in the direction sought with a large enough effect; inconclusive = small, poorly fitted or top-dose-only effect, or another doubt; inactive = no such curve, though single readings can be large; an effect the other way counts as inactive or inconclusive. Potency is read from the fitted curve at half-maximal effect.

SMILES	JMJD2E inh	HttQ103 aggreg	HTT ATP protect	L3MBTL1 block
Cc1ccc(S(=O)(=O)Nc2cc(C)c(O)cc2C)cc1	-10%	23%	-24%	1%
CCCCC/C=C/C=C1/C(=O)C=C[C@@H]1C/C=C\CCCC(=O)O	-12%	x	u	x
O=[N+]([O-])c1ccc(N=NN(CCO)CCO)cc1	7%	-7%	x	4%
COc1cccc(CN(C(=O)Cc2c[nH]c3ccccc23)C(C(=O)NC2CCCCC2)c2ccc(C)o2)c1 (stereo not drawn)	-5%	13µM*	2%[10 µM]	-14%
COc1cccc(C(=O)Oc2c(CN3CCOCC3)cc(Cl)c3cccnc23)c1	-24%	11µM*	-93%[10 µM]	x
O=c1[nH]c(CN2CCN(c3ccccc3Cl)CC2)nc2ccsc12	4%	-10%	-5%[10 µM]	1%
O=C(O)Cn1c(=O)oc2cc(S(=O)(=O)N3CCOCC3)ccc21	x	x	-10%	x
CSCCC(NS(=O)(=O)c1ccc(Cl)cc1)C(=O)O (stereo not drawn)	6%	22%	-8%	30%
COc1ccc2c(c1)C(=O)N(CCc1ccc(S(=O)(=O)NC(=O)NC3CCCCC3)cc1)C(=O)C2(C)C	7.9µM*	-19%[20.6 µM]	4%[40.3 µM]	x
Cc1cc(-c2csc(NC(=O)c3cccc(S(=O)(=O)N(C)C)c3)n2)c(C)n1-c1ccccc1	13µM*	17%	-13%[10 µM]	-6%
O=C(O)c1cc(N(Cc2ccccc2O)Cc2cc(O)ccc2O)ccc1O	x	x	-61%	x
O=C(c1cc(C(F)(F)F)cc(C(F)(F)F)c1)N1CCC2(CC1)CCN(c1ccccn1)CC2	x	x	1%	x
Nc1cc(-c2ccc(Cl)cc2)nn1S(=O)(=O)c1cccc2nsnc12	0%	u	-29%	x
CC(C)=CCC/C(C)=C/CO/N=C1/C[C@@H](O)[C@@H](O)[C@@H]2[C@@H]3C(=O)N(Cc4ccccc4)C(=O)[C@H]3CC[C@H]12	x	x	-3%[10 µM]	x
CC(C)c1ccc(OCc2ccc(C(=O)O)o2)cc1	7.9µM*	-16%[9.22 µM]	7%[10 µM]	x
COCCCNC1=C(Cl)C(=O)c2ccccc2C1=O	-24%	2%[9.22 µM]	-17%[10 µM]	-16%
CCCc1nc2ccccc2c(=O)n1/N=C/c1c(C)[nH]n(-c2ccc(C)cc2)c1=O	u	18µM*	-6%[0.074 µM]	7%
O=Nc1c(O)[nH]c2ccc(F)cc12	3%	3%	x	-1%
O=C(NC(=S)NNC(=O)c1ccccc1O)c1ccco1	7.1µM*	u	14%[10 µM]	-17%
O=C(COc1ccc(S(=O)(=O)NC2CCCCC2)cc1)N1CCN(c2cccc(Cl)c2)CC1	2%	16µM*	-22%	x
COc1cccc(N=Nc2c(=O)[nH]n3c(=O)c4c([nH]c23)CCC4)c1	6%	20%	x	u
CCNc1ncc2nc(C)c(=O)n(C)c2n1	x	x	-48%	x
O=S(=O)(Nc1ncccn1)c1ccc(NS(=O)(=O)c2cc(Cl)ccc2Cl)cc1	1%	-17%	-33%	x
CCOc1ccc(S(=O)(=O)N(C(=O)c2ccco2)c2cc3sc(=O)oc3c3ccccc23)cc1	16µM*	0%	0.89µM*	-5%
O=c1c2c(nc3c(-c4ccc(Cl)cc4)c[nH]n13)CCCC2	-9%	7.1µM*	-58%	4%
SMILES	JMJD2E inh	HttQ103 aggreg	HTT ATP protect	L3MBTL1 block
O=C1c2c(O)cc(O)cc2O[C@H](c2ccc(O)c(O)c2)[C@@H]1O	14µM*	x	x	x
CCOc1ccc(NCC2CCOC(C)(C)C2)cc1 (stereo not drawn)	20µM*	-10%	-12%[0.074 µM]	-8%
COc1ccc(/C=N/NC(=O)c2cnccn2)c(OC)c1OC	-2%	-6%[9.22 µM]	5%[10 µM]	-1%
O=[N+]([O-])c1ccc(/C=N/Nc2nc(N3CCCCC3)nc(N3CCCCC3)n2)cc1	1%	1%[9.22 µM]	12%[10 µM]	6%
CCN(CC)CCCC(C)n1c(-c2ccccc2)nc2c(NCc3ccccc3)nc(C)nc21 (stereo not drawn)	u	x	-34%	x
C[N+](C)(C)CCC(=O)c1cccc2ccccc12	u	x	-28%	x
Cc1nc2cnc(N3CCN(C)CC3)nc2n(C2CC2)c1=O	x	x	-3%	x
CC(=O)N[C@H]1[C@H](O[C@@H]2c3ccc(c(Cl)c3)Oc3cc4cc(c3O[C@@H]3O[C@H](CO)[C@@H](O)[C@H](O)C3C)Oc3ccc(cc3Cl)C[C@H]3NC(=O)[C@@H](N)c5ccc(O)c(c5)Oc5cc(O)cc(c5)[C@H](NC3=O)C(=O)N[C@H]4C(=O)N[C@H]3C(=O)N[C@@H]2C(=O)N[C@@H](C(=O)O)c2cc(O)cc(O[C@H]4O[C@H](CO)[C@@H](O)C(O)[C@@H]4O)c2-c2cc3ccc2O)O[C@H](CO)[C@@H](O)[C@@H]1O (stereo partly drawn)	x	17%[20.6 µM]	-3%[17.1 µM]	x
Cc1ccccc1-c1cncnc1NCc1cccnc1	x	x	8%	x
CC(=O)OCCn1c2nc(=O)[nH]c(=O)c-2nc2cc(C)c(C)cc21	2.8µM*	u	-8%[10 µM]	-10%
O=C(O)CC(C(=O)O)N1C(=O)/C(=C/c2ccc(-c3nc4ccccc4s3)o2)SC1=S (stereo not drawn)	2.8µM*	9%	2%[10 µM]	4.5µM*
CO[C@H]1COC(=O)C/C=C\[C@@H](C)COC(=O)[C@@H](OCc2ccccc2)/C=C\[C@@H]1C	x	x	2%[10 µM]	x
COc1ccc(Cl)cc1C(=O)Nc1cccc(-c2ccc3nncn3n2)c1	14µM*	-9%	-15%	x
CCOc1ccc(S(=O)(=O)Nc2cccc(Cl)c2)cc1	x	x	-24%[0.074 µM]	x
Cc1cc(C(=O)N/N=C/c2cc([N+](=O)[O-])ccc2O)c2ccccc2n1	28µM*	7.1µM*	32%[10 µM]	18µM*
Cc1ccc2oc(=O)c3cc(C(=O)NCCCN4CCc5ccccc5C4)sc3c2c1	u	23%	x	-6%
CC(NC(=O)c1noc2c1CCCC2)c1ccccc1 (stereo not drawn)	5%	10%	-5%	2%
CCC(=O)Oc1ccc(C/C(=N\O)c2ccc(O)cc2O)o1	24%	-28%	-11%[10 µM]	32µM*
COc1ccc(C(=O)NCc2oc(-c3ccccc3)cc2C(=O)O)cc1	0%	3.2µM*	-1%[0.074 µM]	-3%[11.4 µM]
O=C1N[C@@H](Cc2ccccc2)C(=O)N2CCCC12 (stereo partly drawn)	x	x	25%[96.6 µM]	3%
CC1(C)OC(=O)C(=Cc2ccc(-c3ccc(Cl)c(C(=O)O)c3)o2)C(=O)O1	u	-4%	13%[10 µM]	6.3µM*
CCN1CC2=C(OC(N)=C(C#N)C2c2cccs2)/C(=C/c2cccs2)C1 (stereo not drawn)	14µM*	10%	-21%[10 µM]	-17%
Cc1ccsc1/C=N/n1c(-c2ccccc2)n[nH]c1=S	-3%	5%	-8%[10 µM]	-6%
Cc1ccccc1/C=C\C1=NCCN1	x	x	16%[1.9 µM]	x
O=[N+]([O-])c1ccc(N=Nc2ccc(O)cc2O)cc1	-5%	1.3µM*	-147%	x
SMILES	JMJD2E inh	HttQ103 aggreg	HTT ATP protect	L3MBTL1 block
CC1=CC(=C(c2ccc(N)cc2)c2ccc(N)cc2)C=CC1=N	x	7.9µM*	-62%	x
COC(=O)[C@H](COC(C)(C)C)NC(=O)O[C@@H]1C(=O)c2cc(Br)ccc2O[C@H]1c1cccc(OC)c1	7%	x	29%	x
O=[N+]([O-])c1cc(S(=O)(=O)Nc2cccc(C(F)(F)F)c2)ccc1-n1nnc2ccccc21	5%	11µM*	-46%	x
C=CCC(C)(O)C#Cc1ccccc1 (stereo not drawn)	-1%	x	-3%	x
Cc1ccc(Cl)cc1NC(=O)c1cc2ccccc2cc1O	22µM*	u	-40%[10 µM]	6%
O=c1c(O[C@@H]2O[C@H](CO)[C@H](O)[C@H](O)[C@H]2O)c(-c2ccc(O)c(O)c2)oc2cc(O)cc(O)c12	1.8µM*	x	x	x
Cc1sc2cc3c(c(C(=O)c4ccccc4)[n+]2c1C)-c1cccc2cccc-3c12	u	8.9µM*	x	-4%
Cc1cc(C)n(-c2ccc3cccc(NS(C)(=O)=O)c3n2)n1	u	8.9µM*	-59%	-2%
CCOC(=O)C1=C(N)Oc2ccc(Br)cc2C1C(C#N)C(=O)OCC (stereo not drawn)	x	x	-26%	x
CC(C)C1NC(=S)N(C2CCCCC2)C1=O (stereo not drawn)	-6%	23%	x	7%
COc1ccc(S(=O)(=O)N(C(=O)C(C)C)c2ccc3oc(=O)sc3c2)cc1	-8%	u	u	x
Cc1cccc(CNc2nc(-c3ccc4c(c3)OCO4)nc3ccccc23)c1	x	x	-254%	x

Compound activity from PubChem.
